This is one part of a sample in which hits are shown more often than they occur.
TTR transcr act: TTR transcription activation, primary screen | SH-SY5Y TTR promoter Gaussia luciferase, luminescence; 100% = recombinant luciferase protein wells | activation, % at 16.7 µM | actives 1.3% (n = 92,000) | AID 1117267;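 active = activation above the mean of all tested compounds plus 3 SD, cut at about 9.5% in these data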;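 note: cells exposed to compounds for one day before reading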
HuH7 TTR inh: counter-screen for TTR activators: TTR transcription inhibitors in HuH7 cells | actives 4% (n = 1,100) | HuH7 TTR promoter-Gaussia luciferase reporter, luminescence | inhibition, % at 16.7 µM | shares compounds with TTR transcr act;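 active = average inhibition above the solvent-only control wells' mean plus 3 SD, cut at about 15% in these data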;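 note: inhibitors lower well luminescence so higher value means more inhibition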
TTR act confirm: confirmation of human transthyretin transcription activators | 1,100 tested, under 10 active | activation, % at 16.7 µM | SHSY5Y TTR promoter Gaussia luciferase, luminescence; 100% = purified Lucia enzyme wells, no cells | shares compounds with TTR transcr act;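 active = mean activation above a set limit taken from the earlier primary screen, cut at about 11% in these data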
Numbers stand for hits; - = inactive.

SMILES	TTR transcr act	others
O=C(Nc1ccccc1)c1ccn[nH]1	14.9	HuH7 TTR inh=-;TTR act confirm=-
Cc1ccc(C(C)NC(=O)C2CCCC2)cc1C (stereo not given)	-
CC(C)n1c(=O)c2ccccc2n1Cc1cn(CCc2c[nH]c3ccccc23)nn1	-
Cc1ccc(CNC(=O)COC(=O)[C@@H]2CC(O)CN2S(=O)(=O)c2ccc3c(c2)OCCO3)cc1 (stereo not given in full)	-
CCOC(=O)[C@]12CCCC=C1N(CCCOC)C(=O)[C@@H]2CC(=O)NCCCN1CCCC1=O	-

Screening results as filed in PubChem.
